Screening results: PubChem BioAssay, National Center for Advancing Translational Sciences (NCATS)
The list is not random: actives were taken first. Their share in the collection is about 19%.
IL1B secr inh: qHTS for Inhibitors of Inflammasome Signaling: IL-1-beta AlphaLISA Primary Screen; AID 743279, 2014; THP-1 LPS/ATP IL-1B secretion, AlphaLISA, 16 h; stronger effect = lower value; activity change, % at 57.5 µM; 360,000 compounds, 4.7% hits; in the data active = activity change below about -50%; inconclusive = mostly about -30% to -49%
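Secreted IL-1B measured by AlphaLISA bead assay after 16 h compound exposure of THP-1 cells; compounds (final up to 57.5 uM) added 1 h before LPS (250 ng/mL) and ATP (1.25 mM) stimulation; lower signal means less secretion.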
ELG1 repair inh: qHTS screen for small molecules that inhibit ELG1-dependent DNA repair in human embryonic kidney (HEK293T) cells expressing luciferase-tagged ELG1. 330,000 compounds, 2.3% hits. Potency, µM (highest dose often 46.1 µM), for the others: top-dose activity change, negative = inhibition, usual class: inhibitors. HEK293T ELG1-luciferase reporter, luminescence, 16 h; DNA damage induced by 5-fluorouridine; note: potency is the fitted concentration of half-maximal effect; nearly all actives have a fitted effect of over 55% in size
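Cells (2,000 per well) received 5-fluorouridine plus test compound or DMSO and were incubated 16 hr at 37 °C, 5% CO2. Luciferase activity was read by luminescence 30 min after ONE-Glo addition; signal suppression marked inhibition of damage-induced ELG1 function.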
TDP1 inh: qHTS Assay for Inhibitors of Tyrosyl-DNA Phosphodiesterase (TDP1); recombinant TDP1, AlphaScreen DNA substrate cleavage; Potency, µM (top dose mostly 130 µM), for inactives: at the top dose activity change, negative = inhibition, most hits filed as inhibitors; 350,000 compounds, 0.28% hits; AID 485290, 2010; note: potency is the fitted concentration of half-maximal effect; nearly all actives have a fitted effect of over 40% in size
Target sequence (Q9NUW8 whole entry, looked up): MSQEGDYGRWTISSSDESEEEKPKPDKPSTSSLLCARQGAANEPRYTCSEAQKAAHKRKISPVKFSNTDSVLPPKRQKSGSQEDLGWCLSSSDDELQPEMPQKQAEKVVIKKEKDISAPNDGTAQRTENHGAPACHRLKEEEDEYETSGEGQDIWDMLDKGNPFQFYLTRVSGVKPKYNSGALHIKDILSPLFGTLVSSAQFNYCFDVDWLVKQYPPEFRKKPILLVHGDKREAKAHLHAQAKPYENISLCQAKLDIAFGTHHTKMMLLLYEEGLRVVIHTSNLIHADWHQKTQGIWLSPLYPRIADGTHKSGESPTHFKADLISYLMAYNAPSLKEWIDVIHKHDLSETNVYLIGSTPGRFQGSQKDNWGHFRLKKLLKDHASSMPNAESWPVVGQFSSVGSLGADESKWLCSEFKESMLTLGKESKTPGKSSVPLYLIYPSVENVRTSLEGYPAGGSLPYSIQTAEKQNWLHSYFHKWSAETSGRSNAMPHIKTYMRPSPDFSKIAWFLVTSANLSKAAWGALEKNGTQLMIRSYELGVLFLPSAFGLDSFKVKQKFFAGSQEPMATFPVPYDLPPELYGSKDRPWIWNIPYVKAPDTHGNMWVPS
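Compounds were preincubated with Tdp1 (1 nM final) for 15 min at room temperature before substrate (15 nM final) started a 5 min reaction; beads (10 ug/ml final) were then added for 10 min before AlphaScreen detection.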
Giardia kill: Small Molecules that selectively kill Giardia lamblia: qHTS; Giardia lamblia trophozoite viability; activity change, % at 7.66 µM, hits read low; 340,000 compounds, 0.15% hits; in the data active = activity change below about -80%; inconclusive = between about -30% and that limit;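 note: parasites exposed to compound for two days anaerobically before the ATP read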
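Media and compound were dispensed first, then trophozoites at 100 cells/well; plates sat 48 hrs at 37 deg C without oxygen before ATP luminescence reagent was added and read after 15-30 min at room temperature.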
DT40 TDP1 CPT: qHTS for Inhibitors of human tyrosyl-DNA phosphodiesterase 1 (TDP1): qHTS in cells in presence of CPT | Potency, µM (doses to about 46.2 µM), inactives show top-dose activity change, negative = growth inhibition, actives largely listed as inhibitors | chicken DT40 Tdp1-/-;hTDP1 cells + 20 nM CPT, ATP luminescence, 48 h | 420,000 compounds, 12% hits; note: potency is the fitted concentration of half-maximal effect; nearly all actives have a fitted effect of over 55% in size
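Chicken DT40 Tdp1-/- cells stably complemented with human TDP1 were seeded at 400 cells/well in medium containing 20 nM camptothecin, exposed to pin-transferred compounds, and grown at 37 °C for at least 48 hr. Viability was read as ATP luminescence.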
DT40 TDP1 no CPT: qHTS for Inhibitors of human tyrosyl-DNA phosphodiesterase 1 (TDP1): qHTS in cells in absence of CPT; DT40 Tdp1-/- hTDP1 cells, no CPT, ATP luminescence, 48 h; Potency, µM (top dose mostly 46.2 µM), inactives show top-dose activity change, negative = growth inhibition, hits mostly inhibitors; 420,000 compounds, 15% hits; note: potency is the fitted concentration of half-maximal effect; nearly all actives have a fitted effect of over 55% in size
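DT40 Tdp1-/-;hTDP1 cells, no CPT (DMSO vehicle only), 400 cells/well; compounds pin-transferred; ≥48 hr, 37 °C; CellTiter-Glo 30 min RT dark, luminescence read.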
An asterisk follows results filed as active; ? = inconclusive; . = no result shown; ! = not confirmed by another sample; [ ] = dose if it differs, or a comment. Unless noted, calls come from the whole dose curve; as a rule, active = well fitted curve in the direction sought with a large enough effect; inconclusive = small, poorly fitted or top-dose-only effect, or another doubt; inactive = no such curve, though single readings can be large; an effect the other way counts as inactive or inconclusive. % is set by controls: 0 for no effect and ±100 for the full control effect.

SMILES	IL1B secr inh	ELG1 repair inh	TDP1 inh	Giardia kill	DT40 TDP1 CPT	DT40 TDP1 no CPT
O=C(c1cnc(N2CCCCC2)c2ccccc12)N1CCN(c2ccc(Cl)cc2)CC1	.	.	-2%	.	15µM*	23µM*
COC(=O)C(C)N1C(=O)S/C(=C\c2ccc(-c3ccc(C(=O)O)cc3C)o2)C1=O (centres undefined)	-1	?	.	-15	?	?
Cc1ccccc1N1CCN(c2ncnc3c2cnn3Cc2ccc(Cl)cc2)CC1	?	?	1%	1	13µM*	13µM*
CC1CCC2(CC1)N=C(N)Nc1nc3ccccc3n12 (centres undefined)	-18	-21%	4%	6	1%	-20%
Cc1ccc(S(=O)(=O)CC(=O)Nc2nc(-c3ccccc3)cs2)cc1	-14	?	8%	-1	-18%	21µM*
Cc1nn(-c2ccc(Cl)cc2Cl)c(=O)c2ccccc12	3	-12%	-8%[56.1 µM]	-8	-20%	-28%
COCCn1c(SCC(=O)N2CCc3ccccc3C2)nc2ccccc2c1=O	-2	?	5%	2	21µM*	?
CCC(C)Oc1ccc(C(=O)Nc2ccc(CN3CCOCC3)cc2)cc1 (centres undefined)	?	?	.	-11	21µM*	15µM*
COCc1c(C(=O)N2CCN(C3CCCC3)CC2)cnn1-c1nccc(-c2cccs2)n1	.	.	.	.	-1%[9.04 µM]	-22%
COc1ccc(C(=O)NCCSc2ccccc2)cc1OC	-2	?	3%	-12	?	?
CCOC(=O)c1[nH]c2ccccc2c1NC(=O)c1ccccc1OCC	.	.	6%	.	0.65µM*	0.73µM*
COc1ccc(-c2nc3c(-c4ccc(F)cc4)cnn3cc2C)cc1F	4	2%	-8%	19	23µM*	15µM*
Cc1ccc(S(=O)(=O)Nc2ccc(-c3csc(-c4ccccc4)n3)cc2)cc1	-97*	3%	5%	-4	?	?
COc1ccc(O)c(C(=O)c2cnn(-c3ccc(Cl)cc3)c2)c1	-19	20%	.	-13	2%	-8%
CCOC(=O)c1cc(-c2ccccc2)n(CCC(=O)NCCc2ccc(C)cc2)c1C	.	.	6%	.	15µM*	8.2µM*
CCCCC[C@H]1CN(Cc2ccccc2)C(=O)[C@@H]1CC(=O)NCc1ccccc1	-51*	8%	.	3	11µM*	14µM*
Cc1cc(C)cc(NC(=O)Cn2cc(C(=O)C3CCCCC3)c3ccccc32)c1	.	.	-2%	.	18µM*	23µM*
O=C(CN1c2ccccc2S(=O)(=O)c2ccccc21)Nc1ccccc1Cl	.	.	5%	.	?	?
COc1cccc(-n2c(SCC(=O)Nc3cccc(Cl)c3)nc3c(oc4ccccc43)c2=O)c1	.	.	4%	.	?	-5%
COCCCn1cc(CN2CC(N3CCN(C)CC3)CS2(=O)=O)nn1 (centres undefined)	70	.	.	.	-7%	-29%
CCOc1c(C)cnc2c1c(=O)n(Cc1ccccc1Cl)c(=O)n2C	17	-3%	?	2	-1%	2%
CCN1C(=NCc2ccco2)N[C@@H](c2cccc(C(F)(F)F)c2)C(C(=O)OC)=C1C	0	10%	2%	-4	16µM*	?
c1ccc(N2CCOCCOCCOCCOCCOCC2)cc1	7	0%	2%	2	-2%	-16%
CC(C)N1CCN(Cc2ccc3c(c2)Cc2ccccc2-3)CC1CCO (centres undefined)	-11	3%	-2%	-6	?	23µM*
O=c1[nH]c(/C=C2\C=Nc3ccccc32)c(O)n1Cc1ccccc1F	-97*	?	8%	3	?	?
SMILES	IL1B secr inh	ELG1 repair inh	TDP1 inh	Giardia kill	DT40 TDP1 CPT	DT40 TDP1 no CPT
Cn1c(C(=O)c2ccncc2)cc2ccccc21	?	-9%	-4%	?	-10%	-25%
CCOC(=O)CCCCCC(=O)Nc1ccc2c(c1)C(=O)N([C@@H](C)CO)C[C@@H](C)[C@H](CN(C)C(=O)Nc1ccccc1)OCCCC[C@H](C)O2	17	.	.	.	-8%	6%
Cc1cccc(OCC(=O)N(Cc2ccc(N(C)C)cc2)C2CCS(=O)(=O)C2)c1 (centres undefined)	-50*	-2%	4%	6	-13%	-17%
CCOc1ccc(NC(=O)N2CC3CCCN3c3ccccc32)cc1 (centres undefined)	.	.	13%	.	?	?
Cc1ccc(-c2cc(C(=O)N/N=C/C=C/c3ccccc3)n[nH]2)s1	-7	-28%	8%	-9	16µM*	?
CCC(=O)N1CCN(c2ccc(NC(=S)NC(=O)C(C)C)cc2)CC1	-14	-5%	0%	-11	-13%	11%
CCOC(=O)c1cnc(-n2nc(C)cc2C)nc1Nc1ccc(C)cc1	0	?	2%	-18	4.6µM*	5.2µM*
CSc1ncc2[nH]c(C(O)c3ccccc3)nc2n1 (centres undefined)	34	.	.	5	9.2µM*	10µM*
Cc1ccc(Cl)cc1N(C(=O)c1csnn1)C(C(=O)NC1CCCC1)c1ccco1 (centres undefined)	-14	-2%	-3%	1	0%	-12%
Cc1ccc(-c2nc3ncccc3o2)cc1NC(=O)c1ccc(-c2cccc(Cl)c2C)o1	.	.	0%[12.3 µM]	.	?	0%
O=C(NC1CCCC1)C(c1ccc(F)cc1)N(Cc1ccccc1)C(=O)c1csnn1 (centres undefined)	-11	-4%	4%[0.0935 µM]	-11	-38%	?
CC(=O)c1c(C)oc2ccc(NS(=O)(=O)c3ccc(C(C)C)cc3)cc12	.	.	.	.	5.8µM*	5.8µM*
Cc1cccc(NC(=O)C2CCCN2S(=O)(=O)c2cccc3cccnc23)c1 (centres undefined)	.	-1%	-1%	.	.	.
O=C(Cn1nc(-c2ccccc2)c2ccccc2c1=O)Nc1ccc(F)cc1	-9	3%	1%	13	-22%	?
COc1cc2c(cc1[N+](=O)[O-])-c1ccc([N+](=O)[O-])cc1C2=NO	?	.	.	.	26µM*	15µM*
